Test results: PubChem BioAssay (EPA / NIEHS)
Inconclusive results are not listed. Activity calls are given as the source filed them. Rule for the calls: active = hit-call score of the fitted dose curve at least 0.9, where 1 is the maximum; inconclusive = response in the unintended direction; inactive = score below 0.9.

How the values were obtained:
[1] = LTEA_HepaRG_LDH_cytotoxicity: Cytotoxicity Assessment in the Life Technologies and Expression Analysis (LTEA) Assay (AID 2283563);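 for AC50: LDH activity released into spent culture medium as a marker of cell death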
Procedure, shortened: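 Human HepaRG hepatic cells are treated with test chemicals for 48 h at up to 100 uM in 0.5% DMSO. Cytotoxicity is scored from medium LDH against the vehicle control.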

[2] = TOX21_p53_BLA_p2_viability: Viability Assessment in the Tox21 HCT-116 p53 Agonism Beta-lactamase Assay, Phase 2 (AID 2283591);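 note: actives lower the ATP signal meaning cytotoxicity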
Procedure, shortened: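 Cytotoxicity readout: CellTiter-Glo ATP luminescence, 30 min at room temperature, after the beta-lactamase read. Cells were HCT116 exposed 16 h at 37C to compounds pin-transferred at 217-fold dilution from DMSO stocks.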

[3] = molecular target: Cellular tumor antigen p53 (Homo sapiens) (UniProt P04637); assay: TOX21_p53_BLA_p2_ratio: Tox21 HCT-116 p53 Agonism Beta-lactamase Assay, Ratio, Phase 2 (AID 2283592)
Chain of Cellular tumor antigen p53 (Homo sapiens) (P04637 whole entry, looked up): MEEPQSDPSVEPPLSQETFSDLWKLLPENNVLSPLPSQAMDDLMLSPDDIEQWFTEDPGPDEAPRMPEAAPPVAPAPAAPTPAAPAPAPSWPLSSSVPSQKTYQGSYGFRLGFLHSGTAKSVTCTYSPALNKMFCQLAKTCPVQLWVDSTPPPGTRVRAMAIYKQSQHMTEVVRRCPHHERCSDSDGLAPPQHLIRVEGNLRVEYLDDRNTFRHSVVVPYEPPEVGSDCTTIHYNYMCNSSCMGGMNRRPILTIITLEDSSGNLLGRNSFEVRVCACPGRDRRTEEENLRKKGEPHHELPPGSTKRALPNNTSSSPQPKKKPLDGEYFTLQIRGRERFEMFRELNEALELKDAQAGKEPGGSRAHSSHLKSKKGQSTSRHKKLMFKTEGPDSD
Procedure, shortened: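 An inducible beta-lactamase reporter in HCT116 cells signals p53 pathway activation. After 16 h chemical exposure at 37C, cells load CCF4-AM substrate for 2 h at room temperature; activity is the cleaved/uncleaved emission ratio relative to DMSO.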

[4] = TOX21_p53_BLA_p3_viability: Viability Assessment in the Tox21 HCT-116 p53 Agonism Beta-lactamase Assay, Phase 3 (AID 2283593);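 note: cells exposed to compound for 16 h before reading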
Procedure, shortened: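 Cellular ATP was quantified by CellTiter-Glo luminescence, read after 30 min at room temperature. Beforehand, HCT116 cells (4000/well) received compound 5 h post-seeding, 217-fold diluted from DMSO, then incubated 16 h at 37C.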

[5] = molecular target: Cellular tumor antigen p53 (Homo sapiens) (UniProt P04637); assay: TOX21_p53_BLA_p3_ratio: Tox21 HCT-116 p53 Agonism Beta-lactamase Assay, Ratio, Phase 3 (AID 2283596)
Procedure, shortened: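 HCT116 p53-bla cells (4000/well) given compound in DMSO (217-fold dilution) after 5 h, incubated 16 h at 37C. CCF4-AM substrate 2 h at room temperature; 460/530 nm emission ratio, gain fitted against DMSO.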

[6] = TOX21_p53_BLA_p4_viability: Viability Assessment in the Tox21 HCT-116 p53 Agonism Beta-lactamase Assay, Phase 4 (AID 2283597);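 note: hits lower the luminescence signal meaning cytotoxicity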
Procedure, shortened: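 Compound exposure of HCT116 cells lasts 16 h at 37C, 5% CO2, with DMSO stocks diluted 217-fold. Cellular ATP is then quantified by CellTiter-Glo luminescence after 30 min at room temperature.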

[7] = TOX21_p53_BLA_p5_viability: Viability Assessment in the Tox21 HCT-116 p53 Agonism Beta-lactamase Assay, Phase 5 (AID 2283600)
Procedure, shortened: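 Counter-readout for cytotoxicity: ATP-dependent luminescence from CellTiter-Glo, read in the beta-lactamase wells after 30 min at RT, following a 16 h compound exposure at 37C.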

[8] = molecular target: Cellular tumor antigen p53 (Homo sapiens) (UniProt P04637); assay: TOX21_p53_BLA_p4_ratio: Tox21 HCT-116 p53 Agonism Beta-lactamase Assay, Ratio, Phase 4 (AID 2283601)
Procedure, shortened: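 Signal is the blue/green (460nm/530nm) ratio of cleaved versus uncleaved CCF4-AM substrate, read after 2 h substrate loading. Cells were HCT116 carrying the p53-responsive beta-lactamase reporter, dosed 16 h at 37C, 5% CO2; CellTiter-Glo measured in parallel.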

[9] = Tanguay_ZF_120hpf_MORT_legacy: (Legacy) Oregon State University Tanguay Lab 120 Hour Post-fertilization zebrafish Assay for Mortality (AID 2283633);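 for AC50: fitted as increase in binary mortality versus DMSO negative control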
Procedure, shortened: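 Mortality endpoint from a multiplexed whole-embryo zebrafish screen. Dechorionated wild-type embryos received compound at 6 hpf and remained under static exposure at 28C until 120 hpf, with death noted as a present/absent call.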

[10] = Tanguay_ZF_120hpf_YSE_legacy: (Legacy) Oregon State University Tanguay Lab 120 Hour Post-fertilization zebrafish Assay for Yolk Sac Edema (AID 2283634);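 for AC50: actives raise the incidence of yolk sac edema above the DMSO baseline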
Procedure, shortened: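 Readout: presence or absence of yolk sac edema at 120 hpf, fitted upward against DMSO controls. Exposure ran statically from 6 hpf in dechorionated embryos kept at 28C.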

[11] = Tanguay_ZF_120hpf_AXIS_legacy: (Legacy) Oregon State University Tanguay Lab 120 Hour Post-fertilization zebrafish Assay for Body Axis Malformation (AID 2283635);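 for AC50: potency for an increased fraction of larvae scored with body axis malformation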
Procedure, shortened: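 Static 6–120 hpf chemical exposure of dechorionated wild-type 5D zebrafish, one per well at 28C; morphology endpoint scored binary at 120 hpf relative to DMSO control.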

[12] = Tanguay_ZF_120hpf_EYE_legacy: (Legacy) Oregon State University Tanguay Lab 120 Hour Post-fertilization zebrafish Assay for Eye Malformation (AID 2283636)
Procedure, shortened: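 Read-out is binary presence or absence of eye malformation, scored by brightfield microscopy at 120 hpf. Single larvae were exposed from 6 hpf in embryo medium containing 0.64% DMSO, with DMSO as baseline.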

[13] = Tanguay_ZF_120hpf_SNOU_legacy: (Legacy) Oregon State University Tanguay Lab 120 Hour Post-fertilization zebrafish Assay for Snout Malformation (AID 2283637)
Procedure, shortened: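 Snout malformation read as a yes/no call on brightfield images of 120 hpf larvae (Tropical 5D strain). Static exposure began at 6 hpf on dechorionated embryos in 0.64% DMSO, with gain of signal analysed versus DMSO controls.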

[14] = Tanguay_ZF_120hpf_JAW_legacy: (Legacy) Oregon State University Tanguay Lab 120 Hour Post-fertilization zebrafish Assay for Jaw Malformation (AID 2283638)
Procedure, shortened: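 Static waterborne exposure of dechorionated wild-type (Tropical 5D) zebrafish from 6 to 120 hpf at 28C, 0.64% DMSO vehicle; 5uM trimethyltin chloride served as positive control. Jaw morphology recorded as binary at 120 hpf.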

[15] = Tanguay_ZF_120hpf_OTIC_legacy: (Legacy) Oregon State University Tanguay Lab 120 Hour Post-fertilization zebrafish Assay for Otic Vesicle Malformation (AID 2283639)
Procedure, shortened: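 Embryos from 5D wild-type adults exposed in plates; DMSO 0.64% v/v final. Sealed, light-protected, 28C, static to 120 hpf. Otic vesicle malformation recorded as binary endpoint; gain-of-signal fitted vs DMSO.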

[16] = Tanguay_ZF_120hpf_PE_legacy: (Legacy) Oregon State University Tanguay Lab 120 Hour Post-fertilization zebrafish Assay for Pericardial Edema (AID 2283640)
Procedure, shortened: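 Read-out is the presence or absence of pericardial edema at 120 hpf under brightfield, with gain of signal fitted against DMSO controls. Larvae (5D wild-type) were statically exposed at 28C with 0.64% final DMSO.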

[17] = Tanguay_ZF_120hpf_SOMI_legacy: (Legacy) Oregon State University Tanguay Lab 120 Hour Post-fertilization zebrafish Assay for Somite Malformation (AID 2283647)
Procedure, shortened: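 5D WT zebrafish; chorion removed 4 hpf; 1 embryo/well from 6 hpf; static exposure to 120 hpf, 28C, 0.64% DMSO final. Endpoint: somite malformation, binary, brightfield. Mortality excluded.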

[18] = Tanguay_ZF_120hpf_BRAI_legacy: (Legacy) Oregon State University Tanguay Lab 120 Hour Post-fertilization zebrafish Assay for Brain Malformation (AID 2283641)
Procedure, shortened: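 Brain malformation in Tropical 5D zebrafish was recorded as a binary endpoint after static compound exposure from early development to 120 hpf at 28C. Activity was analysed against DMSO as negative control.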

[19] = molecular target: Cellular tumor antigen p53 (Homo sapiens) (UniProt P04637); assay: TOX21_p53_BLA_p5_ratio: Tox21 HCT-116 p53 Agonism Beta-lactamase Assay, Ratio, Phase 5 (AID 2283599)
Procedure, shortened: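 Beta-lactamase reporter ratio (blue 460 nm over green 530 nm, 405 nm excitation) after 2 h CCF4-AM loading, in HCT-116 cells exposed 16 h at 37 C to compounds pinned at 217-fold dilution. Increases relative to DMSO baseline scored.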

[20] = ATG_XTT_Cytotoxicity: Cytotoxicity Assessment in the Attagene TRANS-FACTORIAL HepG2 Assay (AID 2283584)
Procedure, shortened: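 Transfect HepG2 with GAL4-UAS reporter units, dose compound, incubate 24 h, then measure viable cell number by XTT. Fit concentration response against DMSO baseline.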

Measured: AC50

CN(C[C@@H](CC[N+]12CCC(C3CCCCC3)(CC1)CC2)c1ccc(Cl)c(Cl)c1)C(=O)c1cc(C(F)(F)F)cc(C(F)(F)F)c1
inactive: [10] | [11] | [12] | [13] | [14] | [15] | [16] | [17]
active: [1] 26.6 µM | [2] 25.9 µM | [3] 64.8 µM | [4] 58.7 µM | [5] 87 µM | [6] 14.8 µM | [7] 46.8 µM | [8] 27.5 µM | [9] 25.5 µM

CCCCCCCCOC(=O)c1cc(O)c(O)c(O)c1
active: [2] 27.6 µM | [3] 50 µM | [4] 67.9 µM | [5] 36.8 µM | [6] 32.9 µM | [7] 42.6 µM | [8] 62.6 µM | [9] 8.13 µM
not listed: [19] | [20]
inactive: all other assays above

Oc1ccccc1
not listed: [16] | [18] | [20]
inactive: all other assays above

Clc1cc(Cl)c2c(c1)N=C1CCCCCN1C2
active: [10] 21.5 µM | [11] 7.43 µM | [13] 8.56 µM
not listed: [7] | [16] | [18] | [20]
inactive: all other assays above

Cc1cn([C@H]2C[C@H](N=[N+]=[N-])[C@@H](CO)O2)c(=O)[nH]c1=O
not listed: [7] | [18] | [19]
inactive: all other assays above
